INS-1E GSIS act – GLuc luminescence reporter in INS-1E cells, primary screen for activators of glucose-dependent secretion of insulin; INS-1E GLuc reporter insulin secretion, 2-3 h; activation, % at 16.6 µM; 370,000 tested, 0.61% active;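 active = lowest replicate activation of at least 40%, so every replicate reaches that level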;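 also: 0% = median of neutral control wells and 100% = median of IBMX positive control wells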
CaV13 FRET inh – Primary screen for inhibitors of IQ motif and Ca2+-dependent inactivation inhibitor domain binding in CACNA1D, Förster resonance energy transfer in living cells, …. 340,000 tested, 0.098% active. HEK cells, CFP/YFP FRET ICDI-IQ, plate reader, 10 min; percent FRET-ratio fall versus neutral wells. inhibition, % at 12.3 µM;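 active = mean replicate inhibition of at least 30% and at least 1% of replicates passing that level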;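 also: 0% = median of the neutral control wells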
PGC1a acetyl inh – PGC1a acetylation modulation, inhibitor mode. U2OS PGC1a acetylation, AlphaScreen anti-acetyl-lysine; with virally co-expressed GCN5 acetyltransferase. inhibition, % at 15.6 µM. 350,000 tested, 0.17% active. AID 651687;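 active = every replicate shows inhibition of at least 40%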;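 also: 0% = neutral control wells and 100% = positive control wells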
rRNA inh HTS – inhibits bacterial ribosomal RNA function over humanized ribosomes; E. coli WT GFP vs humanized-ribosome RFP mutants, fluorescence, 24 h; hits give low values; DMSO median 0, no signal -100; GFP signal change (wild-type ribosome), % (concentration not given with the values); 350,000 tested, 1.6% active; AID 720706;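 active = significant combined selectivity score with lowered wild-type GFP, culture density cut under 30%, mutant RFP and density less affected; inactive = any of these conditions unmet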
DENV2 CPE – inhibitors of DENV2 cytopathic effect | CPE inhibition, % at 9.99 µM | AID 651640 | DENV2-infected cells, cytopathic effect rescue, plate reader | 350,000 tested, 1.7% active; in the data active = CPE inhibition above about 20%, passing the limit was not always enough; tested in BHK-21 cells;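 also: 0% = median of neutral control wells and 100% = median of positive control wells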
ERAP1 inh – blocks human ERAP1 aminopeptidase activity. inhibition, % at 10.7 µM. 340,000 tested, 0.15% active. Q9NZ08. recombinant ERAP1, Leu-AMC fluorescence, 60 min. AID 652197;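 active = mean replicate inhibition of at least 30%, or all replicates individually reaching that 30% level; inactive = mean below 30% and not every replicate reaching it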;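 also: 0% = neutral control wells and 100% = L-leucinethiol positive control wells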
Target sequence (Q9NZ08 whole entry, looked up): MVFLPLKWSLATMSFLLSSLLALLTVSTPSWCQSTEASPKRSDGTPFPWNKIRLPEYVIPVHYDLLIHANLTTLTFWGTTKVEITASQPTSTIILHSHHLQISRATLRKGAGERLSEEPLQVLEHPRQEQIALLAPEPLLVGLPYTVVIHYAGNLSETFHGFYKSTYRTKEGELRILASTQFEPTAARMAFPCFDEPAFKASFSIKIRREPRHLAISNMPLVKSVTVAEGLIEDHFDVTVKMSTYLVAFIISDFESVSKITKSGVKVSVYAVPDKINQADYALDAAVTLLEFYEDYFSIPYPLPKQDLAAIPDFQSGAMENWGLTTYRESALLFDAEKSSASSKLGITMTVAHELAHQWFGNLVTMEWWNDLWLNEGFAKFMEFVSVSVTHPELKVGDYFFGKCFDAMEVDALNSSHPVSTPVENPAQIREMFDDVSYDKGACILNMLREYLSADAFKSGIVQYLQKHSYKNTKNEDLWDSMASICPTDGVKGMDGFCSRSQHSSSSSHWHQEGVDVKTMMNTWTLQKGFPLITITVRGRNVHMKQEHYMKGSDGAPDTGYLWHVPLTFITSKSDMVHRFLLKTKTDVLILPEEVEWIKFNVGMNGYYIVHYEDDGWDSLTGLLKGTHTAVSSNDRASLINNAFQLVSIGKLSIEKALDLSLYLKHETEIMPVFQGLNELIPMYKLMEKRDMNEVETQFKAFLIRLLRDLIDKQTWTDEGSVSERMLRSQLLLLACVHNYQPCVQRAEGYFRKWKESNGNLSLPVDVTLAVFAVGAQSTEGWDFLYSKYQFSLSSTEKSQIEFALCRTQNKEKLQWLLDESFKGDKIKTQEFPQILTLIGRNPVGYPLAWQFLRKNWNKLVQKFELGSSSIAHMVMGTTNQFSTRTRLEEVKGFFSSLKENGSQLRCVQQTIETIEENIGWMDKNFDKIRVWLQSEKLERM
* marks the source's active call; other numbers are inactive results; nt = no result given; + = active, no number; ! = not active in a repeat. Only some compounds are listed: those with a hit (about 3.2% of all), similar ones and a draw of the others.

SMILES	INS-1E GSIS act	CaV13 FRET inh	PGC1a acetyl inh	rRNA inh HTS	DENV2 CPE	ERAP1 inh
COc1cccc(NC(=O)N2C[C@H](O)COC[C@@H]3O[C@@H](CC(=O)NCc4ccccc4F)CC[C@H]32)c1	20	nt	-1	5	-3	nt
COc1ccc(-c2ccc([C@H]3[C@@H](CO)N4CCCCN(C(=O)NC(C)C)C[C@H]34)cc2)cc1	-6	nt	4	0	31*	1
CCOC(=O)c1c(-n2cnnn2)sc2c1CCCC2	60*	5	nt	-18	0	0
C[C@H](O)C#Cc1ccc2c(c1)O[C@@H](CN(C)C(=O)C1CCC1)[C@H](C)CN([C@H](C)CO)S2(=O)=O	3	nt	-1	-1	-6	-1
COC(=O)C1=C(C)N(Cc2cccc(C(F)(F)F)c2)C(=NCc2ccc(C(F)(F)F)cc2)NC1c1cccc(F)c1 (stereo not drawn)	nt	-4	nt	-64	-1	-1
NCC[C@@H]1CC[C@H](NC(=O)Nc2ccc(F)cc2)[C@@H](CO)O1	-6	nt	-9	0	-1	0
CN1CCN(c2nc3ccccn3c(=O)c2/C=C(\C#N)S(=O)(=O)c2ccccc2)CC1	nt	99*	7	nt	-3	7
C[C@H](CO)N1C[C@H](C)[C@@H](CN(C)C)Oc2ccc(NC(=O)Nc3ccc(F)cc3)cc2CC1=O	-3	nt	11	4	-6	-2
CCOc1cccc2sc(NC(=O)CCS(=O)(=O)c3ccccc3)nc12	2	nt	19	-1	8	-6
CN(C)CC(=O)N1[C@@H](CO)[C@H](c2ccccc2)C12CN(C(=O)C1CCCC1)C2	5	nt	nt	2	nt	nt
O=C(C[C@@H]1CC[C@@H]2[C@H](COC[C@@H](O)CN2S(=O)(=O)c2ccc(F)cc2)O1)N[C@H]1CCN(Cc2ccccc2)C1	-5	nt	0	3	8	1
O=C(Nc1ccc(F)cc1)N1[C@@H]2CNC[C@H]1C2c1ccc(/C=C/c2ccccc2)cc1 (stereo partly drawn)	9	nt	3	-60	-10	1
Cc1ccc(S(=O)(=O)Nc2cccc3c2O[C@@H](CN(C)S(=O)(=O)c2ccccc2)[C@H](C)CN([C@H](C)CO)C3=O)cc1	5	nt	3	-1	-12	0
C[C@@H]1CN([C@@H](C)CO)C(=O)c2cc(-c3cncnc3)cnc2O[C@@H]1CN(C)C(=O)Nc1ccc2c(c1)OCO2	11	nt	3	-1	-3	2
Cc1cccc(N(Cc2cc(=O)[nH]c3ccccc23)C(=O)CCl)c1	3	-5	nt	7	8	3
CCCCN(Cc1nc2ccccc2c(=O)[nH]1)C(=O)c1nn(C)c(=O)c2ccccc12	47*	-6	nt	15	6	2
CN(C)CC(=O)Nc1ccc2c(c1)[C@@H]1C[C@H](CC(=O)NCc3cccnc3)O[C@H](CO)[C@@H]1O2	6	nt	6	0	0	-3
CC(C)CCn1c(=O)c2ccccc2n2c(CN3CCOCC3)nnc12	45*	-5	nt	-1	3	-2
Cn1nnnc1Sc1ncnc2scc(-c3ccccc3C(F)(F)F)c12	50	-10	-7	-18*	-8	3
CC(=O)N1[C@H](C(=O)N(C)C)[C@@H](CO)[C@@H]2Cn3c(ccc(-c4ccccc4F)c3=O)[C@@H]21	13	nt	nt	4	34*	-2
C[C@@H]1CN([C@@H](C)CO)C(=O)Cc2cc(NC(=O)CCC(F)(F)F)ccc2O[C@H]1CN(C)Cc1ccc(Cl)c(Cl)c1	-36	nt	-1	-9	-5	2
CN(C)C(=O)c1ccc(-c2ccc(C3[C@@H]4CN(C(=O)Cc5ccccc5)C[C@H]3N4)cc2)cc1 (stereo partly drawn)	3	nt	11	2	4	-1
C[C@@H]1CN([C@@H](C)CO)C(=O)c2cccc(NC(=O)c3nc4ccccc4s3)c2O[C@@H]1CN(C)S(=O)(=O)c1ccc(Cl)cc1	1	nt	5	4	9	-1
CCC(=O)Nc1ccc2c(c1)C(=O)N(C)[C@@H]1CC[C@H](CC(=O)N[C@@H](C)c3ccccc3)O[C@H]1CO2	18	nt	-4	-2	62*	1
O=C(NC(=S)NCCc1ccccc1)c1ccccc1F	-6	-2	nt	-31*	-1	-1
SMILES	INS-1E GSIS act	CaV13 FRET inh	PGC1a acetyl inh	rRNA inh HTS	DENV2 CPE	ERAP1 inh
O=C(C[C@H]1C[C@@H]2c3cc(NC(=O)Nc4ccc(F)cc4)ccc3O[C@@H]2[C@@H](CO)O1)NC1CCCC1	-15	nt	nt	-6	nt	nt
CCC(=O)Nc1ccc2c(c1)OC[C@@H](C)NC[C@H](C)[C@@H](OC)CN(C)C2=O	17	nt	nt	2	28*	-1
Cc1cc(OCC(=O)NC(Cc2c[nH]c3ccc(O)cc23)C(=O)O)c2c(C)c(C)c(=O)oc2c1 (stereo not drawn)	4	nt	0	-7	94*	6
CCC1=C(OC(=O)N(CC)CC)N2C(=O)OC(=NCC(=O)OC)[C@]2(C)[C@H]2C1=CC[C@H]1C(=O)N(C)C(=O)[C@H]12	nt	-11	-4	15	nt	-1
O=C(NCC#CCOCc1ccccc1)c1ccccc1	nt	37*	nt	15	3	5
COCC#Cc1cnc2c(c1)C(=O)N([C@H](C)CO)C[C@@H](C)[C@H](CN(C)Cc1ccc(-c3ccccc3)cc1)O2	-14	nt	-16	2	nt	nt
C[C@H](CO)N1C[C@H](C)[C@H](CN(C)C(=O)Nc2ccccc2)Oc2ccc(N(C)C)cc2CC1=O	-9	nt	10	-3	45*	1
CN1c2ccc(-c3ccc(C#N)cc3)cc2[C@@H]2[C@@H](CCN2S(=O)(=O)c2ccc(F)cc2)[C@@H]1CO	-15	nt	-5	-5	10	2
O=C(O)CC1S/C(=N/N=C/c2ccc(Br)cc2)N(c2ccccc2)C1=O (stereo not drawn)	6	-5	75*	-17	-1	0
CC(C)NC(=O)N(C)C[C@H]1Oc2c(NC(=O)C3CC3)cccc2C(=O)N([C@@H](C)CO)C[C@H]1C	7	nt	-9	2	-4	6
C/C=C/c1ccc(C2[C@@H]3CN(C(=O)Nc4ccc(C(F)(F)F)cc4)C[C@H]2N3)cc1 (stereo partly drawn)	190*!	nt	1	-57	41*!	nt
Fc1cccc(CN2C[C@@H]3N[C@H](C2)[C@@H]3c2ccc(-c3cccc(F)c3)cc2)c1	+	nt	99*	-57	-30	-2
COc1ccc(S(=O)(=O)Nc2ccc3c(c2)C(=O)N([C@@H](C)CO)C[C@H](C)[C@@H](CN(C)Cc2ccc4c(c2)OCO4)OCCCC[C@@H](C)O3)cc1	-31	nt	-5	9	24*	-2
COCC1OC(OC(C)C(O)c2cnc3nc(N)[nH]c(=O)c3n2)C(O)C(OC)C1O (stereo not drawn)	1	nt	-4	nt	-6	33*
COC(=O)c1ccc(COc2ccc3c(c2)CCC3)o1	-2	-5	6	-24*	3	1
Cc1oc(/N=C/c2ccccc2)c(C#N)c1C	17	0	nt	31	22*	2
O=C(N/N=C/c1ccc(Cl)cc1)c1ccc2c(c1)OCO2	5	-4	-7	5	-2	-1
CCN(c1ccccc1)S(=O)(=O)c1ccc(OC)c(NC(=O)C2CCC2)c1	-36	-6	-16	nt	68*	-2
NNC(=O)c1ccc(COc2ccc([N+](=O)[O-])cc2)o1	nt	-20	10	5	-7	-3
